Compounds without any hit were thinned out: in the full panel of roughly 79,000, 15% have a hit. A number with no mark means an inactive call. Activity calls are given as the source filed them. Rule as the data show it: active = growth inhibition above about 70%; inactive = the rest.
Legend:
[1] = NCI Yeast Anticancer Drug Screen. Data for the rad50 strain (AID 155);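 also: 0% = growth of vehicle-only cultures of the same strain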; details: S. cerevisiae rad50 strain growth inhibition, stronger effect = higher value
In short: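 Readout: growth inhibition relative to vehicle-treated cultures. Compound exposure was carried out in a genetically defined yeast strain deficient in DNA damage repair.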

[2] = NCI Yeast Anticancer Drug Screen. Data for the mec2-1 strain (AID 157); details: S. cerevisiae mec2-1 strain, stronger effect = higher value
In short: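 mec2-1 yeast strain, carrying an alteration in DNA damage repair or cell cycle control, was exposed to compounds; growth inhibition was measured relative to vehicle-treated controls.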

[3] = NCI Yeast Anticancer Drug Screen. Data for the sgs1 mgt1 strain (AID 161);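 also: 0% = growth of cultures given vehicle only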; details: S. cerevisiae sgs1 mgt1 strain, stronger effect = higher value
In short: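 Compounds are added to genetically altered yeast, and growth is compared with cultures given vehicle alone to give percent inhibition.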

[4] = NCI Yeast Anticancer Drug Screen. Data for the cln2 rad14 strain (AID 165);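 also: 0% = growth equal to vehicle treated cultures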; details: S. cerevisiae cln2 rad14 strain, stronger effect = higher value
In short: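 Yeast carrying cln2 and rad14 alterations (cell cycle control and DNA damage repair) were exposed to compounds. Growth inhibition was measured against vehicle-treated controls.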

[5] = NCI Yeast Anticancer Drug Screen. Data for the bub3 strain (AID 167); details: S. cerevisiae bub3 mutant strain, stronger effect = higher value
In short: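 Readout: yeast growth inhibition, expressed relative to vehicle-only wells. The test organism is a mutant strain from a panel with lesions in DNA repair or checkpoint genes.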

[6] = NCI Yeast Anticancer Drug Screen. Data for the mlh1 rad18 strain (AID 175); details: S. cerevisiae mlh1 rad18 strain growth inhibition, stronger effect = higher value
In short: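 Growth inhibition of the yeast strain was measured after compound exposure and expressed relative to vehicle-treated controls. The strain carries defined defects in DNA damage repair.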

[7] = at 5.0 µM (retest, dose inferred, filed as 0.5)
[8] = at 50.0 µM (retest, dose inferred, filed as 5.0)

SMILES	growth inhibition [1, 7]	growth inhibition [1, 8]	growth inhibition ([1]; at 50.0 µM)	growth inhibition [2, 7]	growth inhibition [2, 8]	growth inhibition ([2]; at 50.0 µM)	growth inhibition [3, 7]	growth inhibition [3, 8]	growth inhibition ([3]; at 50.0 µM)	growth inhibition [4, 7]	growth inhibition [4, 8]	growth inhibition ([4]; at 50.0 µM)	growth inhibition [5, 7]	growth inhibition [5, 8]	growth inhibition ([5]; at 50.0 µM)	growth inhibition [6, 7]	growth inhibition [6, 8]	growth inhibition ([6]; at 50.0 µM)
O=[N+]([O-])c1ccc2nc(CCl)[nH]c2c1	46%	80% (active)	73.2% (active)	37%	74% (active)	65.5%	42%	83% (active)	75% (active)	35%	56%	61%	43%	84% (active)	74% (active)	49%	87% (active)	73.3% (active)
CCOc1ccc2c(c1)nc1cc(Cl)ccc1[n+]2C	9%	81% (active)	85.5% (active)	12%	84% (active)	87.2% (active)	-2%	82% (active)	86.5% (active)	8%	68%	75.2% (active)	26%	88% (active)	82.8% (active)	18%	81% (active)	89.7% (active)
CCOC(=O)c1c(N)c(=O)n2c3c(cccc13)CC2	0%	92% (active)	96.9% (active)	-2%	98% (active)	97.5% (active)	0%	99% (active)	97.7% (active)	7%	59%	98.7% (active)	-1%	79% (active)	96.8% (active)	21%	98% (active)	98.6% (active)
CN(C)CC(=O)OCC[N+](C)(C)C	-3%	-2%	-22.1%	-6%	-5%	-15.1%	-3%	-3%	-12.7%	-15%	-10%	56.4%	6%	30%	15.4%	-4%	1%	-15.9%
O=C1C(c2ccccc2)CS(=O)(=O)CC1c1ccccc1 (stereo not drawn)	-10%	0%	14%	-8%	7%	2.85%	5%	7%	57.1%	3%	-4%	7%	-3%	-12%	-7.65%	13%	9%	12.6%
O=C1OC(C2OC(=O)C(=O)C2C(=O)c2ccc(Cl)c(Cl)c2)C(C(=O)c2ccc(Cl)c(Cl)c2)C1=O (stereo not drawn)	7%	97% (active)	94.5% (active)	10%	93% (active)	63.8%	14%	97% (active)	74.3% (active)	4%	84% (active)	34.5%	-34%	92% (active)	55.2%	12%	98% (active)	96.2% (active)

— PubChem BioAssay (NCI)
